Measurements reported in PubChem BioAssay (NCATS).
Records with an inconclusive call do not appear. Entries that show only a call come without a potency. Values without a mark were called inactive. The source made the active and inactive calls. The call rests on the fitted dose curve; in most records, active means well fitted inhibition curve with a large enough effect; inconclusive means small, poorly fitted or top-dose-only effect; inactive means flat fitted curve, though single readings scatter.

What follows are compounds tested against Calcium and integrin-binding protein 1 (Homo sapiens) (UniProt Q99828) (assay: Primary qHTS for Identification of Calcium Integrin Binding Protein 1 (CIB1) Competitor (AID 1508620;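 further: GST tagged CIB1 binding a fluorescein labelled alphaIIb integrin peptide tracer; top concentration of the series differs between compounds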)). Settings: CIB1-GST / FITC-alphaIIb peptide fluorescence polarization; series mostly up to 57.7 µM.
Sequence of Calcium and integrin-binding protein 1 (Homo sapiens) (Q99828 whole entry, looked up): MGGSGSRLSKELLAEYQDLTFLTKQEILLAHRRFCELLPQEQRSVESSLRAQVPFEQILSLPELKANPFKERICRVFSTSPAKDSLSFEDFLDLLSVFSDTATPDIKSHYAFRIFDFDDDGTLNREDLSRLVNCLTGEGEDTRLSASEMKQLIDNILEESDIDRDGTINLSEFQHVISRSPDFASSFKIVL
Text: Assay Provider: Ulhas P. Naik, PhD Sidney Kimmel Medical College Thomas Jefferson University, Philadelphia, PA Primary function of platelets is to maintain hemostasis. At the site of vascular injury, platelets adhere to adhesive proteins such as collagen and von Willebrand factor. Adherent platelets are activated and generate soluble platelet agonists such as thrombin, ADP and thromboxane A2. Following exposure of circulating platelets to these agonists, results in platelet shape change, granule secretion and activation of platelet integrin alphaIIb-beta3. Ligand binding to activated integrin alphaIIb-beta3 triggers outside-in signaling, leading to platelet aggregation, stabilization of platelet plug, and clot retraction. Upon atherosclerotic plaque rupture also causes platelet plug formation, which underlies a number of cardiovascular diseases such as myocardial infraction and stroke. A number of anti-platelet drugs such as aspirin, clopidogrel, prasugrel, vorapaxar, and eptifibatide are currently available to prevent the thrombotic complications. However, these anti-platelet agents have several limitations including inherent variability in individual responses, developing resistance, and serious bleeding side effects. For these reasons they are not suitable for long-term protection. Based on the experiences with current anti-platelet drugs, it appears that the most useful therapeutic approach is to intersect the secondary responses such as integrin outside-in signaling or recruitment of platelets by TxA2 and secreted ADP. Compounds, which can largely preserve the primary hemostatic function of platelets but inhibit secondary response will be most desired therapeutic agents for treatment of cardiovascular disease. CIB1 is a calcium integrin binding protein, which specifically interact with the alphaIIb subunit of integrin alphaIIb-beta3. Binding of CIB1 to alphaIIb regulates the outside-in signaling in platelets, which is needed for thrombus stabilization and thrombus growth. […] Therefore, we propose that discovery of a small molecule that can prevent the association of CIB1 and alphaIIb-beta3 will be a potential anti-platelet agent that can block the thrombus formation without undue effect on hemostasis. Reference: [1] Naik MU, Nigam A, Manrai P, et al. CIB1 deficiency results in impaired thrombosis: the potential role of CIB1 in outside-in signaling through integrin alpha IIb beta 3. J Thromb Haemost.
PROTOCOL TABLES SEQUENCE No. (1, 2, 3, etc.); […] (e.g., Cells, Incubation, Reagent, etc.); VALUE and DESCRIPTION. 1; Reagent; 3 uL; Protein or buffer (4/3x) 2; Compound; 46 nL; Control inhibitor / compound library 3; Time; 15 min; Room temperature incubation 4; Reagent; 1 uL; Fluorescent labeled peptide (4x) 5; Time; 1000 rpm; Centrifuge 6; Time; 15 min; Room temperature incubation 7; Detection; Ex 480/ Em 540; ViewLux Fluorescence Read NOTES (numbers refer to sequence above) 1; Protein Mixture: C1B1-GST (final concentrations of 1 uM). […] 3; Room temperature incubation. 4; Fluorescent Labeled Peptide: FITC-aIIb (final concentration of 100 nM). Sequence of alphaIIb peptide: Acetyl-[…]-FITC (purity is 95.83%). 5; Centrifuge 1000 rpm (164 g) for 15 seconds. 6; Room temperature incubation. 7; ViewLux Fluorescent Polization Read: excitation = 480(20) / emission = 540(25) S and P; FITC Dichroic mirror.

SMILES | Potency | activity change, negative = inhibition
CC1CC2OCC3(O)CCC(O)C(C14CC(c1ccoc1)OC4=O)C23CO (stereo not given) | inactive | –
C[C@H]1CC[C@@]2(OC1)O[C@H]1CC3C4CC[C@H]5C[C@@H](O[C@@H]6O[C@H](CO)[C@H](O[C@@H]7O[C@H](CO)[C@@H](O)[C@H](O[C@@H]8OC[C@@H](O)[C@H](O)[C@H]8O)[C@H]7O[C@@H]7O[C@H](CO)[C@@H](O)[C@H](O)[C@H]7O)[C@H](O)[C@H]6O)[C@H](O)C[C@]5(C)C4=CC(=O)[C@]3(C)[C@H]1[C@@H]2C (stereo not given in full) | inactive | –
CCC(C)/C=C(C)/C=C/C1=CC2=C(Cl)C(=O)C(C)(OC(C)=O)C(=O)C2=CN1C(CCCN=C(N)N)C(=O)O (stereo not given) | inactive | –
COc1cc(/C=C/C(=O)O[C@H]2[C@@H]3C=CO[C@@H](O[C@@H]4O[C@H](CO)[C@@H](O)[C@H](O)[C@H]4O)[C@@H]3[C@@]3(CO)O[C@@H]23)ccc1O | inactive | –
C/C(=C\CO)CC/C=C(\C)C(=O)O[C@@H]1O[C@H](CO)[C@@H](O)[C@H](O)[C@H]1O | inactive | –
C[C@H]1CC[C@@]2(OC1)O[C@H]1CC3C4CC[C@H]5C[C@@H](O)CC[C@]5(C)C4CC(=O)[C@]3(C)[C@H]1[C@@H]2C (stereo not given in full) | inactive | –
COC1OC(OC)C(O)(CCC2(C)C(C)CCC3(C)C2CC(O)C(O)C32CO2)C1O (stereo not given) | inactive | –
CC1CC(O)/C=C/C(O)/C=C\C(=O)O1 (stereo not given) | inactive | –
CCCC1=CC2=C(CO1)C(=O)C(C)(O)C(OC(=O)c1c(C)cc(OC)cc1O)C2 (stereo not given) | inactive | –
CC[C@@H]1[C@H]2CCCCN3C(=O)C[C@H]([C@@H]4[C@H]1OC(=O)[C@H]4C)[C@@H]23 | inactive | –
CC1=C(CCC(C)O[C@@H]2O[C@H](CO)[C@@H](O)[C@H](O)[C@H]2O)C(C)(C)CC(O)C1 (stereo not given in full) | inactive | –
CC1C2=CC(=O)OC2(O)CC2C1CCC1C(C)(C)CCC(O)C21C (stereo not given) | inactive | –
O=C(Nc1ccc(N2CCC(C(=O)N3CCOCC3)CC2)cc1)c1cnc(Oc2ccccc2)nc1 | inactive | –
CC(O)C1CCC2C3CCC4CC(OC5OC(C(=O)O)C(O)C(O)C5O)CCC4(C)C3CCC12C (stereo not given) | inactive | –
C=C1C(=O)OC[C@H]2C(C(=O)O)=CC3CC(C)(C)C[C@@]132 (stereo not given in full) | inactive | –
CCOc1nc2c(N)ncnc2n1CC | inactive | –
CC(C)CC(=O)NCCn1cc(C(=O)O)c(=O)cc1C(O)c1ccccc1 (stereo not given) | inactive | –
C/C(=C\CC/C(C)=C/CC[C@]1(C)CCc2cc(O)cc(C)c2O1)CC/C=C(\C)C(=O)O | inactive | –
CC1(C)CC[C@]2(C(=O)O[C@@H]3O[C@H](CO[C@@H]4O[C@H](CO)[C@@H](O)[C@H](O)[C@H]4O)[C@@H](O)[C@H](O[C@@H]4O[C@H](CO)[C@@H](O)[C@H](O)[C@H]4O)[C@H]3O)CC[C@]3(C)C(=CCC4[C@@]5(C)CC[C@H](O[C@@H]6OC[C@@H](O)[C@H](O)[C@H]6O)[C@@](C)(C(=O)O)C5CC[C@]43C)[C@@H]2C1 (stereo not given in full) | inactive | –
CC1OC(O[C@H]2CC[C@@]3(C)C(CC[C@]4(C)C3CC=C3C5CC(C)(C)CC[C@]5(C(=O)OC5OC(CO)C(OC6OCC(OC7OCC(O)C(O)C7O)C(O)C6O)C(O)C5O)CC[C@]34C)C2(C)C)C(O)C(O)C1OC1OC(CO)C(O)C(OC2OC(CO)C(O)C(O)C2O)C1O (stereo not given in full) | – | -8.26% [at 12.4 µM]

SMILES | Potency | activity change, negative = inhibition
COc1cccc(Cn2ncc3c4sc(S(C)=O)cc4n(C)c3c2=O)c1 (stereo not given) | inactive | –
CC1(C)CC(NC(=O)C(=O)Nc2ccc(Cl)cc2)CC(C)(C)N1 | inactive | –
CC1(C(=O)O)CCCC2(C)C3CCC4CC3(CCC12)CC4(O)CO (stereo not given) | inactive | –
C/C(=C\CCC(C)(C)O)CCO[C@@H]1O[C@H](CO[C@@H]2O[C@@H](C)[C@H](O)[C@@H](O)[C@H]2O)[C@@H](O)[C@H](O)[C@H]1O | inactive | –
N#Cc1cccc(-c2nc(-c3cccnc3)no2)c1 | inactive | –
COc1c(C)c(OCC=C(C)C)cc2c1CNC2=O | inactive | –
CC1CCC2C(C)(C)C(O)C(O)CC2(C)C12Cc1c(O)cc(CO)c(C=O)c1O2 (stereo not given) | inactive | –
COC(=O)C1=CO[C@@H](O[C@@H]2O[C@H](CO)[C@@H](O)[C@H](O)[C@H]2O)/C(=C\CO)[C@@H]1CC(=O)OCCc1ccc(O)cc1 | inactive | –
CC[C@H](NC(=O)c1c(O)c(-c2ccccc2)nc2ccccc12)c1ccccc1 | inactive | –
O=C(/C=C/c1ccc(O)c(O)c1)O[C@H]1[C@@H]2C=CO[C@@H](O[C@@H]3O[C@H](CO)[C@@H](O)[C@H](O)[C@H]3O)[C@@H]2[C@@]2(CO)O[C@@H]12 | inactive | –
C=C1CC2C(C)(CCC(=O)O)C(C(C)(C)O)CCC2(C)C2(C(=O)OC)C(=O)C(C)(O)C(=O)C12C (stereo not given) | inactive | –
CCOc1ncc(S(=O)(=O)N2CCN(CC)CC2)cc1-c1nc2c(CC)n(CCOC)nc2c(=O)[nH]1 | inactive | –
CC1(C)CCCC2(C)c3c4c(c(=O)oc(=O)c3=CCC12)=CCC1C(C)(C)CCCC41C (stereo not given) | inactive | –
COc1ccc(C2COc3cc(O)ccc3C2)c(O)c1OC (stereo not given) | inactive | –
COc1ccc(OC)c(C2C(C#N)=C(N)Oc3n[nH]c(-c4ccc5ccccc5c4)c32)c1 (stereo not given) | inactive | –
COc1cc(O)c2c(c1)C1(OC2=O)C(C)=CC(=O)C1O (stereo not given) | inactive | –
C=C1CCC2[C@](C)(CO)CCC[C@@]2(C)[C@@H]1CCC1=CCOC1=O (stereo not given in full) | inactive | –
CCN=C1N[C@@H]2[C@@H](O)[C@H](O)[C@@H](CO)O[C@@H]2S1 | inactive | –
C[C@H]1CC(=O)C2=C(C1)C(O)C(O)[C@@]1(O)[C@H]2C(=O)c2cccc(O)c2[C@@H]1O (stereo not given in full) | inactive | –
C[C@@H]1CC[C@]2(C(=O)O)CC[C@]3(C)C(=CCC4[C@@]5(C)C[C@@H](O)[C@@H](O)C(C)(C)C5CC[C@]43C)C2[C@]1(C)O (stereo not given in full) | inactive | –
